Bioassay records as filed in PubChem BioAssay.
Only some compounds are listed: those with a hit (about 3.3% of all), similar ones and a draw of the others.
PNC inhibitor: perinucleolar compartment assembly inhibition; 3.1% of 140,000 active; activity change (PNC), negative = inhibition, % at 10 µM; PC3M PTB-GFP, PNC prevalence imaging, 16 h; hits give low values; AID 2417;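 active means readout at or below -70, meaning at least 70% loss of cells showing the perinucleolar compartment, a nuclear body marking cancer cells; inconclusive means readout between -30 and a set limit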;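 further: plate controls were DMSO wells for no effect and camptothecin positive control wells for full effect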
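Compounds are pinned in duplicate onto adhered PC3M cells stably expressing GFP-tagged PTB and incubated 16 h at 37 C. Cells are then fixed, nuclei stained with Hoechst, and PNC-positive cells counted.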
12-hLO inh: inhibitors of human 12-lipoxygenase (ALOX12); P18054; purified 12-hLO, xylenol orange hydroperoxide absorbance; Potency, µM (doses to about 57.1 µM), for inactives: at the top dose activity change, negative = inhibition, usual class: inhibitors; 0.12% of 150,000 active; further: potency means the concentration at half of the fitted maximal effect; on the % scale 0 is the no-effect control and ±100 the full control effect; nearly all actives have a fitted effect of over 55% in size
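Purified human 12hLO (150 nM final) was preincubated with compounds for 15 min at room temperature in 25 mM Hepes pH 7.0, 0.01% Triton X-100, then reacted with 40 uM arachidonic acid for 30 min. Hydroperoxide was detected with ferrous iron/xylenol orange.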
NPSR antag: blocks cAMP signaling of the human neuropeptide S receptor. AID 1461. Potency, µM (series often up to 38.3 µM), for inactives: at the highest dose activity change, negative = inhibition, actives largely listed as inhibitors. Q6W5P4. 1% of 220,000 active. CHO-NPSR cells, cAMP TR-FRET, antagonist mode; further: potency means the concentration at half of the fitted maximal effect; on the % scale 0 is the no-effect control and ±100 the full control effect; nearly all actives have a fitted effect of over 50% in size
Target sequence (Q6W5P4 whole entry, looked up): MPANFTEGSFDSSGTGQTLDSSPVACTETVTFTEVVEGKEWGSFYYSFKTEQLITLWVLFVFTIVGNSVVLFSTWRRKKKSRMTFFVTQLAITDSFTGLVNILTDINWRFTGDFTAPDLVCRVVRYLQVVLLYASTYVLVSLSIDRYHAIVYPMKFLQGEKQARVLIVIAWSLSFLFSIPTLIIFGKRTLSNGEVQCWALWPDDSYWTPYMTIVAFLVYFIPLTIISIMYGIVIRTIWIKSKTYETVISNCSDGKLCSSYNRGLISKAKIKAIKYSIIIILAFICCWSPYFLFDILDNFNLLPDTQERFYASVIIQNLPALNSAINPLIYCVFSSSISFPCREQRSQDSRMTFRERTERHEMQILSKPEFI
HTT aggregate: inhibitors of mutant huntingtin aggregate formation in PC12 cells | Potency, µM (titrated, usually from 46.1 µM), for the others: top-dose activity change, negative = inhibition, actives largely listed as inhibitors | 1.1% of 220,000 active | PC12 HttQ103-GFP aggregates, Acumen cytometry, 40 h; further: potency means the concentration at half of the fitted maximal effect; on the % scale 0 is the no-effect control and ±100 the full control effect; nearly all actives have a fitted effect of over 60% in size
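Aggregates are detected as GFP objects 1–25 µm with signal 6 STDEV over background in lysates of induced PC12 cells. These carry Huntingtin exon 1 with 103 glutamines fused to GFP under an ecdysone promoter; compounds titrated.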
HTT cytoprotect: protects HTT-Q103 PC12 cells, measured by ATP | PC12 HTT-Q103 induced, cytoprotection, ATP luminescence, 40 h | Potency, µM (highest dose often 56.4 µM), for inactives: cytoprotection (ATP increase), most hits filed as activators | 0.14% of 230,000 active; further: potency means the concentration at half of the fitted maximal effect; % of control where 0% means no effect; nearly all actives have a fitted effect of over 45% in size
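Readout: ATPlite luminescence (ATP level). Model: stable PC12, inducible Htt exon1 Q103-GFP. Inducer: tebufenozide, 100 nM final. Compounds: dose series. No G418 in medium.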
IMPase cell inh: cell-permeable inhibitors of inositol monophosphatase (IMPase); AID 901; 120,000 tested, under 10 active; P97697; inhibition (IP1 accumulation), % at 46.1 µM; CHO-M1 cells, IP1 accumulation, HTRF TR-FRET ratio; active means well fitted curve in the direction sought with a large enough effect in the signal ratio, not every such curve was filed as active; inconclusive means small, poorly fitted or top-dose-only effect, or a change in a side signal; inactive means no such curve, though single readings can be large or run the other way; the % refers to the signal ratio;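 further: cells stimulated with carbachol in lithium chloride buffer; plate controls were DMSO basal wells for no effect and reference inhibitor wells for full effect; higher means more IMPase inhibition seen as more IP1 and lower FRET ratio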
Target sequence (P97697 whole entry, looked up): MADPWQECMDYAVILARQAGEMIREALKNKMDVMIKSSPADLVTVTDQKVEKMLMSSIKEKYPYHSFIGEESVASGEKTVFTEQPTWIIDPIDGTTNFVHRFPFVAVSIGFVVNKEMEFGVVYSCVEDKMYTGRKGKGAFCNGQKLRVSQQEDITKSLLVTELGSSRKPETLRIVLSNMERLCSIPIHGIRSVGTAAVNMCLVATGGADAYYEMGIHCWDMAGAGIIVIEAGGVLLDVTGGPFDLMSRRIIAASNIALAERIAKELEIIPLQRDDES
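The IP-One HTRF competitive assay in carbachol-stimulated CHO-M1 cells quantifies cellular IP1. Compounds spanned up to 46 uM final, and activity is expressed as AC50 from concentration-response fits of the ratio and donor data.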
Active calls of the source: *; ? = inconclusive; / = not tested or not shown; [ ] = dose if it differs, or a comment. Unless noted, the call rests on the fitted dose curve; in most records, active means well fitted curve in the direction sought with a large enough effect; inconclusive means small, poorly fitted or top-dose-only effect, or another doubt; inactive means no such curve, though single readings can be large; an effect the other way counts as inactive or inconclusive.

SMILES	PNC inhibitor	12-hLO inh	NPSR antag	HTT aggregate	HTT cytoprotect	IMPase cell inh
CC(C)Cc1ccc(S(=O)(=O)Nc2ccccn2)cc1	/	/	12.0%	-33.6%[9.22 µM]	-6.4%[10 µM]	/
Cc1ccc(NC(=O)C(=O)NNC(=O)c2cccs2)cc1	/	/	0.1%	3.4%	-21.1%	/
O=c1c2c(ncn2C2CCCC2)n(Cc2ccccc2)c(=O)n1CCOc1ccccc1	-27.3	-7.3%	?	-10.0%	-3.6%[10 µM]	15.5
O=C(c1ccc(Cl)cc1)c1coc2ccc(O)cc12	5.5	-11.7%	-5.4%[46.1 µM]	0.631µM*	-39.8%	-4.8
O=C(O)c1nc(-c2ccccc2)n(-c2cccc(C(F)(F)F)c2)n1	/	/	13.6%	5.0%	-51.8%	/
Cc1ccc(S(=O)(=O)N2CCC(=O)N(C(COCc3ccc(Cl)cc3)C(C)C)CC2)cc1 (stereo not drawn)	-118.9*	-10.8%	-27.5%	-12.1%	/	/
CCn1c(-c2ccc(C(C)(C)C)cc2)n[nH]c1=S	-88.6*	-4.5%	1.3%[46.1 µM]	?	18.8%[10 µM]	2.2[1.84 µM]
COc1cc(NC(=O)Nc2ccc3c(c2)OCO3)cc(OC)c1OC	/	/	-2.4%	11.3%	6.3%	/
CN(C)c1ccc(/C=N/NC(N)=S)cc1[N+](=O)[O-]	/	/	-28.7%	17.9%	12.0%[10 µM]	/
Cc1cc(N)c2ccccc2[n+]1CCCCCCCCCCCCCC[n+]1c(C)cc(N)c2ccccc21	/	-6.6%	15.8µM*	/	-90.3%[1.9 µM]	19.2
C[C@H]1Cc2c(COc3ccccc3)nc3c(c2CO1)CN(C(=O)Cc1cccs1)CC3	/	1.1%[11.4 µM]	/	/	-13.8%[10 µM]	/
COP(=O)(OC)c1nc(-c2cccc3ccccc23)oc1NCCc1ccccc1	-91.4*	-5.4%	-26.7%	10.5%	11.7%[10 µM]	/
Cn1nc(CC(=O)N2CCN(c3ccccc3)CC2)c2ccccc2c1=O	?	8.3%	-4.7%[46.1 µM]	-12.6%	-10.4%[0.074 µM]	4.7
COC(=O)[C@@H]1C[C@@]2(O)[C@@H](O)[C@@H](O)[C@@H](O)C[C@H]2N1Cc1ccc(N2CCOCC2)cc1	/	1.5%	/	/	-33.5%	/
C=CCN=c1scc(-c2ccccc2)n1/N=C/c1ccccn1	-105.8*	-0.8%	-3.5%	?	-8.1%[10 µM]	15.6
S=C(NC1CCCCC1)NC1CCCCC1	/	-26.0%	/	/	-2.8%	/
O=C(COc1ccccc1)Nc1ccccc1NS(=O)(=O)c1cccs1	-99.7*	1.6%	-4.9%	?	6.7%[10 µM]	/
O=C(NN1C(=O)C2C3C=CC([C@@H]2C1=O)C31CC1)c1ccccc1 (stereo partly drawn)	/	/	6.0%	-10.9%[9.22 µM]	-2.0%[10 µM]	/
c1nc(N2CCOCC2)c2c3c(sc2n1)CCCC3	-12.1	1.2%	5.2%[46.1 µM]	?	12.8%[1.9 µM]	6.3
O=c1c(CCc2ccccc2)nc2cnc(N3CCNCC3)nc2n1C1CC1	/	/	/	/	2.4%	/
CC1(C)Cc2c(c(N3CCOCC3)nc3sc(C(N)=O)c(N)c23)CO1	/	/	-16.8%	-32.7%[9.22 µM]	-17.2%[10 µM]	/
CCOC(c1cc(OC)cc([N+](=O)[O-])c1OC)C(C)C(OC)[C@@H](C)/C=C/CC(=O)OC (stereo partly drawn)	/	/	/	/	-4.6%[10 µM]	/
CCCC(C)C(=O)Nc1ccncc1 (stereo not drawn)	-100.0*	8.9%	5.6%[46.1 µM]	-24.8%	9.6%[10 µM]	-6.6
CCC(C)(C)NC(=O)C(c1ccc(C)cc1)N(Cc1ccco1)C(=O)Cn1nnc2ccccc21 (stereo not drawn)	-100.0*	5.8%	-2.7%[46.1 µM]	0.6%	1.4%[10 µM]	-2.9
NCCn1c(-c2ccccc2)cc(C(=O)O)c1-c1ccccc1F	-81.2*	3.6%	7.1%	-8.3%	/	/
SMILES	PNC inhibitor	12-hLO inh	NPSR antag	HTT aggregate	HTT cytoprotect	IMPase cell inh
CC(=O)N1CCCc2cc(S(=O)(=O)NCCC3=CCCCC3)ccc21	-86.1*	0.9%	-3.8%[46.1 µM]	-26.0%	21.1%[10 µM]	-4.1
CCOc1ccc(C2=NNC(c3cccs3)=Nc3ccc(OC)cc32)cc1OCC	-100.0*	-6.1%	-20.6%[46.1 µM]	-0.4%	-6.5%[10 µM]	-4.9
CCCn1c(C(O)c2ccc3c(c2)OCO3)nc2ccccc21 (stereo not drawn)	-100.0*	-15.6%	-23.2%[46.1 µM]	-18.7%	-10.7%[10 µM]	9.0
O=C(CNC(=O)c1ccccc1Br)N/N=C/c1ccccc1O	/	/	-0.6%	10µM*	-107.9%	/
CCC(C)NC(=O)C1CCC(=O)N(c2cc(OC)c(OC)c(OC)c2)C1c1ccc(OC)cc1 (stereo not drawn)	-100.0*	4.2%	4.1%[46.1 µM]	-14.2%	6.9%[10 µM]	?
Cc1cc(C)c(NC(=O)CSc2nc3ccc(NC(=O)CSc4nnnn4-c4ccccc4)cc3s2)c(C)c1	10.0	0.6%	-2.7%	10µM*	/	/
O=[N+]([O-])c1ccc(N/N=C/c2ccc[nH]2)cc1	-96.7*	6.31µM*	-37.2%	3.8%	/	/
CCOC(=O)c1ccc(NC(=S)Nc2cccc(C)n2)cc1	-85.4*	-5.6%	-31.1%	-2.2%	10.1%[10 µM]	/
CCOC(=O)c1c(NC(=O)COC)sc2c1CCCC2	-83.7*	-1.1%	-7.3%[46.1 µM]	-3.6%	-7.2%	-8.3
CCOC(=O)N1CCC(Nc2nc3ccccc3nc2NS(=O)(=O)c2ccc(Cl)cc2)CC1	-9.7	-4.7%	-19.3%[46.1 µM]	11.2µM*	-7.9%[0.074 µM]	9.3
O=C(NCc1ccccc1)N[C@@H](Cc1ccccc1)C(=O)O	?	-1.2%	-7.9%[46.1 µM]	2.3%	-14.5%[0.074 µM]	-9.0
Cc1nc2c(cnn2-c2ccccc2Cl)c(=O)n1-c1ccc(N2CCC(C)CC2)cc1	?	-10.2%	12.6µM*	-85.9%	-59.0%	10.6
CC1CCCCN1S(=O)(=O)c1ccc(S(=O)(=O)N(Cc2ccccc2)Cc2ccco2)cc1 (stereo not drawn)	-100.0*	5.4%	?	-19.3%	17.4%[10 µM]	-8.1
COc1ccccc1CCn1c(=O)c(-c2ccc(Cl)cc2)nc2cncnc21	/	-1.0%	/	/	-34.6%	/
CN(C)c1ccc(NC(=O)CC(NCc2cccnc2)C(=O)O)cc1 (stereo not drawn)	/	/	/	/	/	7.4
NC1=NC(=O)/C(=C/c2ccsc2)S1	/	/	-15.1%	-21.2%	-13.5%	/
CC1(C)CC(=O)C2=C(C1)N(Cc1ccco1)C(=O)C2(NC(=O)c1ccc(Cl)cc1Cl)C(F)(F)F (stereo not drawn)	14.2	5.7%	-20.9%[46.1 µM]	-14.3%	-7.0%	2.8
O=C(Oc1c(Cl)cc(Cl)c2cccnc12)c1cccc([N+](=O)[O-])c1	-0.9	?	-22.6%[46.1 µM]	2.82µM*	-80.7%[10 µM]	11.4
COc1cc(/C=N/O)c(Br)cc1OCC(=O)Nc1ccccc1C	-84.3*	2.8%	6.4%	-6.1%	/	/
CC(C)NC(=O)N1CCCC2(CCN(C(=O)c3ccncc3)CC2)C1	/	-0.3%	/	/	-4.8%	/
COCCNC(=O)c1ccccc1NC(=O)c1ccccc1N(C)S(C)(=O)=O	-110.7*	3.8%	17.7%	1.6%	7.8%[10 µM]	/
